The results in this text go back to PubChem BioAssay (NCI).

The structures appear in SMILES notation. About 83,000 compounds went through this panel and 20% of them were active in at least one assay; those are over-represented in the sample as a whole.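 Results are percent growth after 48 hours of single-concentration exposure. 100 means growth as in untreated cells, lower positive values show inhibition; negative values down to -100 show cell death.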 Calls of active or inactive are those of the source.

For this test, the system named is OVCAR-4 ovarian. Put plainly: NCI-60 one-dose screen, 48 h (100 = growth as untreated, 0 = no growth, -100 = all killed). The conditions noted are these: 10 µM unless noted. On the procedure:
Growth inhibition of the OVCAR-4 human tumor cell line is measured as a screen for anti-cancer activity. Cells are grown in 96 well plates and exposed to the test compound for 48 hours. Compounds are tested at a single concentration, which is 10^-5 M for most compounds. The reported endpoint is percent growth (GI% or GIPRCNT), where numbers from 0 - 100% represent growth inhibition, and numbers from -100% - 0 represent cell death. For example, a value of 40 represents 60% growth inhibition. A value of 0 means no net growth occurred over the course of the experiment. A value of -40 indicates 40% of cells at the beginning of the experiment died by the end of the experiment. A value of -100 means all cells are dead at the end of the experiment.
NCI-60 Human Tumor Cell Lines Screen was performed using the standard one-dose NCI protocol, which is described in more detail at https://dtp.cancer.gov/discovery_development/nci-60/default.htm.
Compounds with GIPRCNT values below 10 were considered active. Activity score was based on GIPRCNT using the following formula: […]
Score is 0 for GIPRCNT values of 100 or above, 50 for GIPRCNT values of 0, and 100 for GIPRCNT values of -100.
On to `Fc1ccc2c(-c3cncn3CCc3ccccc3)c[nH]c2c1`, for which the growth is 60.7% (inactive).

As to `N#Cc1c(NCc2ccccc2I)sc2c1CCCCC2`, the growth was 90% (inactive).

For the compound `CC(=O)Nc1ccc(-c2ccc3c(c2)NC(=O)/C3=C\c2ccc[nH]2)cc1`, the growth was 102% (inactive).

`CC(Oc1ccc(C(=O)O)cc1C(F)(F)F)c1ccc(Oc2ccccc2)cn1` (stereo not given): the growth was 106% (inactive).

`CC(C)N1C(=O)/C(=C2\SC(=S)N(C(C)C)C2=O)SC1=S`: the growth is 89.6% (inactive).

For the compound `COc1ccc(/C=C2\COc3ccc(-c4ccccc4)cc3C2=O)c(OC)c1`, the growth was 64.7% (inactive).

Take `CCCCCCCCO/N=C\c1c2c(O)c3c(O)c(C)c4c(c3c1O)C(=O)C(C)(O/C=C\C(OC)C(C)C(OC(C)=O)C(C)C(O)C(C)C(O)C(C)/C=C\C=C(\C)C(=O)N2)O4` (stereo not given): the growth is 29.4% (inactive).

Take `CCCCOc1ccc(/C(C)=N/Nc2cc(C)nc3ccc(Br)cc23)cc1`: the growth was 101% (inactive).

With `COc1cc2c(=O)n(CCN)c3c4cc5c(cc4ccc3c2cc1OC)OCO5`, the growth was -76% (active).

Consider `O=[N+]([O-])c1ccc(N=Nc2cc(S(=O)(=O)O)c3cccc(S(=O)(=O)O)c3c2O)cc1`, for which the growth was 114% (inactive).

On to `Cc1ccc(-n2cc(-c3ccccc3)c3c2N=NN2CCN=C32)cc1`, for which the growth is 97.2% (inactive).

For the compound `CCc1c2c(nc3ccc(OCc4ccc(B(O)O)cc4)cc13)-c1cc3c(c(=O)n1C2)COC(=O)[C@]3(O)CC`, the growth was 24.2% (inactive).

For `CC(=O)O[C@@H]1C2CCC3C(CC[C@@]4(C)C3CC[C@@H]4C(C)N(C)C)[C@@]2(C)CC[C@@H]1NC(=O)C=C(C)C` (stereo not given in full), the growth was -19.5% (active).

As to `O=c1ccc(-c2nc(N3CCOCC3)c3ccccc3n2)c[nH]1`, the growth is 94.2% (inactive).

`O=S(=O)(NCCNc1nccc(-c2c(-c3cccc(O)c3)nc3occn23)n1)c1ccc(C(F)(F)F)cc1`: the growth was 118% (inactive).

As for `N#C/C(=C\c1ccc(C(F)(F)F)cc1)c1cc2ccccc2[nH]1`, the growth is 92% (inactive).

As for `COc1ccc2c(c1)C(=O)CC(c1ccccc1OC)O2` (stereo not given), the growth is 102% (inactive).

Consider `COc1ccc(C(=O)/C=C/c2cc3ccccc3n3nnnc23)cc1`, for which the growth was 106% (inactive).

On to `O=C(Nc1ccc(-c2ccc3c(c2)NC(=O)/C3=C\c2ccc[nH]2)cc1)NC1CC1`, for which the growth was 98.3% (inactive).

Take `COc1cc(NC(=O)CSc2nc3ccc(C)cc3c(=O)n2Cc2ccccc2)cc(OC)c1OC`: the growth was 23.9% (inactive).

For `COc1ccc(-c2nc([C@@H](C)Sc3nc(N)cc(N)n3)c(C)s2)cc1OCCN1CCOCC1`, the growth is 106% (inactive).

Regarding `COc1cc(/C(C)=C(\c2ccc(Cl)cc2)c2ccc(OCCN(C)C)cc2)ccc1F`, the growth is 45.9% (inactive).

In the case of `Cc1ccc(NC(C(=O)c2ccccc2)c2ccccc2)cc1` (stereo not given), the growth was 49.5% (inactive).

On to `OC(c1cccc(C(F)(F)F)c1)c1cnccc1NC1CCCCC1` (stereo not given), for which the growth was 74.7% (inactive).

With `COc1cc(-c2cc(-c3ccc(N(C)C)cc3)nc(N3CCOCC3)c2C#N)cc(OC)c1OC`, the growth is 64.5% (inactive).

On to `O=[N+]([O-])c1ccc(NC(=S)N/N=C/c2cc3ccccc3n3nnnc23)cc1`, for which the growth was 63.8% (inactive).

In the case of `N/C(=N\C(N)=N\c1nc2ccccc2s1)c1ccnc(Br)c1`, the growth was 59.1% (inactive).

As to `CCOC(=O)CCN(CC(C)C)C(=S)Nc1ccccc1`, the growth is 112% (inactive).

In the case of `O=C(/C=C/c1c(-c2ccc(Cl)cc2)nn(-c2ccccc2)c1C(F)(F)F)c1ccc(Cl)cc1`, the growth was 89% (inactive).

`Cc1cnc(C(=O)Nc2nc3ccc(S(=O)(=O)Nc4ccc(C(C)(C)C)cc4)cc3[nH]2)cn1`: the growth was 46.5% (inactive).

Take `CCCCCCCCCCCCCCCC[N+]1(C)CCN(SN2CC[N+](C)(CCCCCCCCCCCCCCCC)CC2)CC1`: the growth is 74.6% (inactive).

Take `COc1cccc(-c2nc3occn3c2-c2ccnc(NCCNS(=O)(=O)c3cccc4ccccc34)n2)c1`: the growth is 102% (inactive).

As to `CCOc1ccc(Nc2nc(-c3ccc4c(c3)NC(=O)CO4)cs2)cc1`, the growth is 25% (inactive).

Take `COc1cc(F)c(/C=C/c2cc(/C=C/c3cc(OC)c(OC)cc3F)on2)cc1OC`: the growth was 101% (inactive).

With `CC1(C)NCCC[C@]2(C)[C@H]3CC(=O)[C@H]4[C@@H]5C[C@](C)(CO)CC[C@]5(C)CC[C@@]4(C)[C@]3(C)CC[C@@H]12`, the growth is 92% (inactive).

For `CC(=O)OC[C@]12CC[C@@H](C(=O)CBr)[C@@H]1[C@H]1CC[C@@H]3[C@@]4(C)CC[C@H](OC(C)=O)C(C)(C)[C@@H]4CC[C@@]3(C)[C@]1(C)CC2`, the growth is 94% (inactive).

Turning to `NC1[C@H](c2c[nH]c3ccccc23)c2c([nH]c3ccccc23)[C@H]1c1c[nH]c2ccccc12` (stereo not given in full), the growth was 86.6% (inactive).

For the compound `COc1cc(/C=C\c2cc(OC)c(OC)c(OC)c2)cc(NC(=O)/C=C/c2cc(OC)c(OC)c(OC)c2)c1OC`, the growth is 61% (inactive).

With `O=C(/C(=C\c1ccc([N+](=O)[O-])cc1)S(=O)Cc1ccc(Cl)cc1)c1ccc(Cl)cc1` (stereo not given), the growth is 81.1% (inactive).

`CCOC(=O)c1cc(C(=O)c2ccc(Br)cc2)n2ccc(/C=C/c3cc[n+](CC(=O)c4ccc(OC)cc4)cc3)cc12`: the growth is 86.7% (inactive).
